Data taken from PubChem BioAssay (NCI).
About 79,000 compounds went through this panel and 15% of them were active in at least one assay; those are over-represented in the sample as a whole. Values without a mark were called inactive. Calls of active or inactive are those of the source. Rule as the data show it: active = growth inhibition above about 70%; inactive = the rest.

How the values were obtained:
[1] = NCI Yeast Anticancer Drug Screen. Data for the rad50 strain (AID 155);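 also: 0% = growth of vehicle-only cultures of the same strain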; details: S. cerevisiae rad50 strain growth inhibition; at 50.0 µM; active compounds read high
In short: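 Vehicle-treated cultures provide the reference for the growth inhibition reported for compound-exposed, repair-deficient yeast.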

[2] = NCI Yeast Anticancer Drug Screen. Data for the mec2-1 strain (AID 157); details: S. cerevisiae mec2-1 strain, at 50.0 µM, active compounds read high
In short: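 Yeast mec2-1 mutant treated with compound. Readout: growth inhibition vs vehicle controls.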

[3] = NCI Yeast Anticancer Drug Screen. Data for the sgs1 mgt1 strain (AID 161);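 also: 0% = growth of cultures given vehicle only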; details: S. cerevisiae sgs1 mgt1 strain, at 50.0 µM, active compounds read high
In short: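 Genetically altered yeast, compound exposure, growth inhibition relative to vehicle.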

[4] = NCI Yeast Anticancer Drug Screen. Data for the cln2 rad14 strain (AID 165);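 also: 0% = growth equal to vehicle treated cultures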; details: S. cerevisiae cln2 rad14 strain, at 50.0 µM, active compounds read high
In short: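 cln2 rad14 yeast strain; compound exposure; growth inhibition read vs vehicle controls.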

[5] = NCI Yeast Anticancer Drug Screen. Data for the bub3 strain (AID 167); details: S. cerevisiae bub3 mutant strain, at 50.0 µM, active compounds read high
In short: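 Mutant yeast screening strain plus compound; vehicle-treated cultures serve as the 0% inhibition reference.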

[6] = NCI Yeast Anticancer Drug Screen. Data for the mlh1 rad18 strain (AID 175); details: S. cerevisiae mlh1 rad18 strain growth inhibition; at 50.0 µM; active compounds read high
In short: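 Yeast w/ defined DNA-repair lesions; compound exposure; growth vs vehicle controls → % inhibition.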

Row | Structure (SMILES) | growth inhibition [1] | growth inhibition [2] | growth inhibition [3] | growth inhibition [4] | growth inhibition [5] | growth inhibition [6]
1 | O=NN(CC1(O)OCC(O)C(O)C1O)C(Cc1c[nH]c2ccccc12)C(=O)O (configuration not stated) | -8.7% | -22.9% | -27.1% | 2.1% | -0.5% | -4.8%
2 | NC(=O)SCC(=O)Nc1ccccc1O | 14.6% | -27.4% | 2.25% | 0.05% | 0.85% | -9.5%
3 | CC(NC(=O)C(C)(C)C)c1ccc(-c2ccccc2)cc1 (configuration not stated) | 11.8% | 29.6% | 9.2% | 12.6% | 2% | 10.8%
4 | C/C(=N\NC(=S)Nc1ccc([N+](=O)[O-])cc1S(=O)(=O)O)c1ccccn1 | 12.6% | 20.4% | -5.85% | -2.35% | -0.4% | 22.9%
5 | CC(=O)C1CCC2C3CC=C4CC(O)C=CC4(C)C3CCC12C (configuration not stated) | 7.6% | 22.1% | 11.2% | -1.65% | 5.1% | 17.9%
6 | CCCCN(CCCC)CC(O)c1cc(-c2cc(C(O)CN(CCCC)CCCC)c3ccccc3n2)nc2ccccc12 (configuration not stated) | 50.9% | -8.2% | 46.1% | -6.85% | 5.3% | 32.4%
7 | C=C(C(=O)O)C1CC[C@@]2(C)CC(O)CC(=C)C2C1 (some centres not stated) | 16.4% | -0.95% | -8.1% | 5.3% | -2.9% | 14.7%
8 | Oc1ccccc1CNCCNCc1ccccc1O | -12.2% | -14.1% | 1.6% | 17.6% | -4.5% | -36.2%
9 | Cc1ccc(O)c(C(C)(C)C)c1 | 14.9% | -8% | 20.4% | 21.3% | -0.65% | 8.5%
10 | O=S1(=O)CCCCC1C(O)(c1ccccc1)c1ccccc1 (configuration not stated) | 96% (active) | 94.2% (active) | 91.2% (active) | 95.5% (active) | 95.8% (active) | 96% (active)
11 | CN=C(N)NC | -0.1% | 2.45% | 15.1% | 24.1% | 8.55% | 20.1%
12 | CCCCC1C(=O)N=C2C=CC=CN2C1=O (configuration not stated) | -2.15% | -16.9% | -5.75% | 3.5% | -24.2% | -7.4%
13 | O=c1cc(CO)oc(C(Nc2cccc(Cl)c2)c2ccccc2)c1O (configuration not stated) | 34.2% | -4.65% | 23.1% | -15.2% | 10.2% | 21.1%
14 | Cc1ccccc1N=C(N)NC#N | -14% | -31.9% | -15.1% | -4.65% | -13.2% | -49.7%
15 | CC1([C@H]2CC[C@H]3[C@@H]4CC[C@H]5OC(=O)CC[C@]5(C)[C@H]4CC[C@]23C)SCCS1 | 20.7% | -19% | 12.5% | 8.6% | 8.55% | 14.8%
16 | C=CCOC1OC(CO)C(O)C(O)C1O (configuration not stated) | 9.8% | 38% | 29.2% | 11.5% | 7.3% | 9.35%
17 | CC(=O)Nc1ccc(Cc2ccc3[nH]c(=O)cc(C)c3c2)cc1 | -16.3% | 18.6% | 15.8% | 5.35% | -30.1% | 12.9%
18 | COc1ccc(C23CCC(=O)N2CCS3)cc1 (configuration not stated) | -1.25% | -20.3% | -10.7% | 8.15% | 30% | 2.8%
19 | Nc1ccc(OCCc2c(N)nc(N)nc2N)cc1 | -1.2% | 7.15% | 12.4% | -4.05% | 22.7% | 9.7%
20 | O=c1/c(=C/c2ccccc2[N+](=O)[O-])sc2nnc(-c3cccnc3)n12 | 11.7% | 6.45% | 12.8% | 21.1% | 11.8% | 1.4%
21 | COc1ccc2ccccc2c1C1=NC(C)(C)CO1 | -6.65% | -18.6% | 2.6% | 18.5% | -3.8% | -16.6%

Row | Structure (SMILES) | growth inhibition [1] | growth inhibition [2] | growth inhibition [3] | growth inhibition [4] | growth inhibition [5] | growth inhibition [6]
22 | O=S(=O)(/N=C(Cl)/C(Cl)=N/S(=O)(=O)c1ccccc1)c1ccccc1 | 15.3% | -1.65% | 22.7% | -9.9% | -0.1% | 5.3%
23 | NC(CSCCC(=O)O)C(=O)O (configuration not stated) | -16.9% | -10.3% | -7.45% | -39.6% | -3.05% | -12.4%
24 | CCC(N)(C(=O)O)C(C)C (configuration not stated) | -25.7% | -8.65% | -12.1% | -0.45% | 8.4% | -3.75%
25 | COc1ccc(C2=NCCO2)cc1N | 3.6% | 0.45% | -13.7% | -5.5% | 4.35% | 11.4%
26 | COc1cccc(C(=O)O)c1O | -16.9% | -11.8% | -15.3% | -8.8% | -19.9% | -7.7%
27 | COc1ccc(CC[n+]2cccc(/C(=N/O)c3ccccc3)c2)cc1OC | 46.9% | -8.3% | 25.2% | 2.7% | 8.25% | 6.35%
28 | O=[N+]([O-])c1cccnc1Oc1cccc(C(F)(F)F)c1 | -16.8% | 21.9% | 14.4% | -7.95% | -16.1% | 1.15%
29 | O=C1CCC(c2ccccc2)C(O)(C(=O)O)C1 (configuration not stated) | 6.45% | -8.1% | -13.9% | -5.1% | -14.3% | -24.9%
30 | CNOCc1ccc(C(=O)NC(C)C)cc1 | 12.2% | 17.6% | 2.8% | -30.9% | 11.7% | 17.5%
31 | O=c1cc(C=Nc2ccc(-c3csc(-c4ccccc4)n3)cc2)[nH]c(=S)[nH]1 | 97.2% (active) | 91.2% (active) | 97.7% (active) | 97.2% (active) | 96.5% (active) | 98% (active)
32 | OC1c2ccccc2-c2ccccc21 | 35.6% | 0.95% | -15.4% | -22.3% | 6.8% | 25.2%
33 | O=C(CC(O)(C(F)(F)F)C(F)(F)F)c1cccs1 | 3.65% | 15.4% | 3.75% | -34.9% | -5.15% | 7.5%
34 | CC(=O)C(CCN(C)C)c1ccc2c(c1)CCc1ccccc1-2 (configuration not stated) | 13.3% | 5.65% | 19.4% | -8.45% | 13.3% | 27.6%
35 | Nc1nc(SCC(=O)c2ccc(F)cc2)sc1C(=O)c1ccc(F)cc1 | -9.75% | 6.9% | 1.4% | 1.3% | -0.9% | 14%
36 | NCC(O)COCc1ccccc1 (configuration not stated) | -16.1% | -24.4% | -1.65% | -28.1% | -1.6% | -0.35%
37 | O=S(=O)(c1ccc(NC(=S)NCc2ccco2)cc1)N1CCCCC1 | 46% | 5.6% | 42.1% | 38.3% | 28.9% | 25.6%
38 | CC(=O)Nc1ccc(Cc2cc([N+](=O)[O-])cc([N+](=O)[O-])c2)cc1 | -0.1% | -14.6% | 2.75% | -50.9% | 24.9% | -18.6%
39 | O=C1c2ccsc2C(=O)c2sc(CO)cc21 | 90.3% (active) | 91.2% (active) | 91% (active) | 91.8% (active) | 90% (active) | 83% (active)
40 | C=CCOCCC(OCC=C)OCC=C | 1.25% | 7.75% | 4.4% | -23.9% | -1.3% | 8.85%
41 | CCOC1CN=C(Nc2cccc3ccccc23)S1 (configuration not stated) | -51.6% | -33.3% | -27.9% | -2.65% | -34.4% | -29.8%
42 | O=C(CCN1CCCC1)c1ccccc1 | -25.1% | -15.1% | -11.4% | 5.45% | -10.6% | -11.1%
